Bioassay records deposited in PubChem by National Center for Advancing Translational Sciences (NCATS).
In the library only some 3.6% were active in any assay of this set; here they are far more common.
Rango-impB inh: Rango-importin beta binding inhibition; Potency, µM (series often up to 92.2 µM); 0.031% of 340,000 active; AID 540263; Rango CFP/YFP FRET sensor + importin beta, 45 min; Q14974; calls by dose curve; further: nearly all actives have a fitted effect of over 15% in size
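Inhibition scored from the CFP 486 nm/YFP 530 nm FRET ratio 45 min after adding 0.125 microM importin beta to 50 nM Rango biosensor preincubated 5 min with compound (room temperature, PBS with DTT, Tween-20, BSA). No-importin wells as positive control.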
KAT2A inh: blocks human GCN5L2 histone acetyltransferase | Q92830 | 0.21% of 390,000 active | GCN5L2 HAT assay, ThioGlo1 CoA-SH fluorescence | Potency, µM (series often up to 58.9 µM), most hits filed as inhibitors
Target sequence (Q92830 whole entry, looked up): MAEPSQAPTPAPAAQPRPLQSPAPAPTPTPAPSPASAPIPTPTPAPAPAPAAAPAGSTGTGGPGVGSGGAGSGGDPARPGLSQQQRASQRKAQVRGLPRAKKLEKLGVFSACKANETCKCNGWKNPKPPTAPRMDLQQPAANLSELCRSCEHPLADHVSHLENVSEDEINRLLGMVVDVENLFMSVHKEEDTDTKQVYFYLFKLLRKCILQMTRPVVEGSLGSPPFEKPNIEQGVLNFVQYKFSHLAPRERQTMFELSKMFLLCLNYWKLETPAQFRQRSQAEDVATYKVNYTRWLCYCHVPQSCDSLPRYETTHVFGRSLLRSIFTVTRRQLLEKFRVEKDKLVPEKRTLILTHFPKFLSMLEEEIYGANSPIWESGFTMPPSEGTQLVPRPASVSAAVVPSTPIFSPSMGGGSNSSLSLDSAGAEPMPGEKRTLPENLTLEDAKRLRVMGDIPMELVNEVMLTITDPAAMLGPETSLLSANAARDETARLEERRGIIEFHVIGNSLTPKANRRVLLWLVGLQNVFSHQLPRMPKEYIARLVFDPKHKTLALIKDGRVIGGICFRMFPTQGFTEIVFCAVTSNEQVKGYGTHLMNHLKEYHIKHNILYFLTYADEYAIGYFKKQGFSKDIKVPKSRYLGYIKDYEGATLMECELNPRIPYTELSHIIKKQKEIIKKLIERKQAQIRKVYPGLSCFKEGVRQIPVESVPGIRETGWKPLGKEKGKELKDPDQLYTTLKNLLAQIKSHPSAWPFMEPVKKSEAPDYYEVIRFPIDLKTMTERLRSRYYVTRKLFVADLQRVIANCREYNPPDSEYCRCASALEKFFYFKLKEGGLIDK
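qHTS, 1536-well. 20nM enzyme, pH 7.5 HEPES/EDTA/Tween-20 buffer; 15 min compound preinc., RT. Start: 75uM H3(1-25), 70uM AcCoA, 50uM ThioGlo1. Read Ex340/Em540 at t=0 (autofluorescence flag) and t=20 min.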
VDR inh: vitamin D3 receptor (human) inhibition; 0.93% of 400,000 active; VDR-SRC2-3 peptide fluorescence polarization, 2 h; P11473; Potency, µM, actives largely listed as inhibitors
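Signal is fluorescence polarization, reporting how far test compounds block the interaction of VDR with the SRC2-3 coregulator peptide after a 2 h room-temperature incubation.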
Rango release inh: prevents RanGTP from dissociating the Rango-importin beta complex. O95149+P62826. Biochemical FRET Rango-importin beta, RanGTP-induced dissociation. Potency, µM (highest dose often 46.1 µM). 0.071% of 340,000 active. AID 540253; calls by dose curve; further: nearly all actives have a fitted effect of over 45% in size
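FRET read at 45 min, room temperature: inhibitors block the CFP/YFP signal rise when RanGTP (0.6 uM Ran, 2 mM GTP, 0.2 uM RCC1) frees Rango (0.1 uM) from importin beta (0.25 uM). Pre-read after 5 min compound exposure flags interference.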
PLK1 PBD inh: PLK1 (human) polo-box domain binding inhibition; P53350; Plk1 PBD binding of FITC phosphopeptide, fluorescence polarization; Potency, µM, hits mostly inhibitors; 2.8% of 360,000 active; further: series mostly up to about 57 µM; nearly all actives have a fitted effect of over 65% in size
PI5P4Ka inh: PI5P4K alpha (human) kinase inhibition | PI5P4Kalpha enzyme, ADP-Glo luminescence, 60 min; hits give low values | max response, % | 1.2% of 330,000 active; active means max response of -50% or lower; inconclusive means between -30% and -50%; inactive means -30% or higher; further: value at the top dose of about 77 µM
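Controls without substrate or without enzyme flank wells where PI5P4Kalpha converts substrate using 5 microM ATP (final). Incubation lasts 60 minutes at room temperature; ADP formed is read by ADP-Glo luminescence.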
A number is an active result; 0 = inactive; ? = inconclusive; - = not tested or not shown; ! = a repeat was not active; [ ] = remark or other dose. Unless noted, the call rests on the fitted dose curve; in most records, active means well fitted curve in the direction sought with a large enough effect; inconclusive means small, poorly fitted or top-dose-only effect, or another doubt; inactive means no such curve, though single readings can be large; an effect the other way counts as inactive or inconclusive.

SMILES | Rango-impB inh | KAT2A inh | VDR inh | Rango release inh | PLK1 PBD inh | PI5P4Ka inh
CCC(Cc1ccccc1)NC(=O)CN1C(=O)COc2ccc(S(=O)(=O)N3CCCCCC3)cc21 (stereo not drawn) | - | 0 | 0 | - | - | -
COc1cc(SC#N)ccc1N=Cc1c(C)[nH]n(-c2ccc(C)cc2C)c1=O | ? | - | ? | 0 | 8.4µM | 0
COc1ccc(/C=C/C(=O)N(C(C)C)C(C)C)cc1Br | 0 | 0 | 0 | 0 | 0 | -
Cc1ccc(S(=O)(=O)C(CNS(=O)(=O)c2ccc(F)c(C(F)(F)F)c2)c2ccco2)cc1 (stereo not drawn) | - | 0 | 0 | - | - | -
COc1ccc(/C=N/N(Cc2ccccc2)c2ccccc2)cc1O | 0 | 0 | ? | 0 | 17µM | 0
Cc1ccc(C(=O)Nc2nnc(S(=O)(=O)N(C)Cc3ccco3)s2)cc1 | - | 0 | 0 | - | - | -
O=C(N/N=C/c1c[nH]c2ccccc12)c1cc(Cl)ccc1O | 0 | 0 | 0 | 0 | 0 | -55
COc1ccc(N/C=C\C(=O)c2ccc3c(c2)OCO3)cc1 | ? | 0 | 0 | ? | 0 | 0
O=c1cnnc(N/N=C/c2ccccn2)[nH]1 | 0 | 0 | ? | 0 | 21µM | 0
Cc1ccc(C)c(NC(=O)CCn2nc(C)cc2C)c1 | 0 | 0 | 0 | 0 | 0 | 0
COc1ccccc1CCNC(=O)C1CCC(=O)N(Cc2cccc(F)c2)C1 (stereo not drawn) | 0 | 0 | 0 | 0 | 29.9µM | 0
COC(=O)c1cc(=O)n(CCc2ccccc2F)c(=Nc2ccc(F)c(Cl)c2)s1 | 0 | 0 | 0 | 0 | 0 | 0
O=C1C=CC(=O)c2c(O)c(CO)c(CO)c(O)c21 | ? | - | ? | ? | 9.5µM | -89
Cn1c(=O)n(C)c2cc(N3CCOCC3)c(NS(=O)(=O)c3ccc(Br)cc3)cc21 | - | 0 | 0 | - | - | -
CCCC(=O)NC(c1ccc(C(C)C)cc1)c1ccc2cccnc2c1O (stereo not drawn) | 0 | 0 | 0 | 0 | 0 | 0
Cc1ccc(NC(CC(=O)c2ccccc2)C(=O)O)cc1Cl (stereo not drawn) | ? | 0 | ? | ? | 24µM | 0
COc1ccc(N2C(=O)C(CC(=O)Nc3ccccc3)N(CCC3=CCCCC3)C2=O)cc1 (stereo not drawn) | - | 0 | 0 | - | - | -
C[C@@]12CCC=C[C@H]1[C@H](c1ccccc1Br)N(Cc1ccccc1)C2=O | 0 | 0 | 50µM! | 0 | 0 | 0
O=S(=O)(c1ccc(F)cc1)N1CCN(c2nc(-c3ccccc3)nc3cc(Cl)ccc23)CC1 | - | - | 0 | - | - | -
Cc1cc(C)cc(NC(c2cccc(Cl)c2)c2nnc(-c3ccccc3)o2)c1 (stereo not drawn) | - | 0 | 0 | - | - | -
[S-]C(=Nc1ccc(Cl)cc1)N[n+]1ccccc1 | 0 | 0 | ? | 0 | 17µM | 0
CC(C)NC(=O)Nc1ccc2c(c1)CC(=O)N([C@@H](C)CO)C[C@H](C)[C@@H](CN(C)C(=O)NC1CCCCC1)O2 | 0 | 0 | 89µM | 0 | 0 | 0
CCN(c1ccccc1)c1nc(N)nc(C#N)n1 | - | - | 0 | - | - | -
C=CCN1CCN(c2nc3ccccc3nc2C#N)CC1 | - | ? | 35µM | - | - | -
CCc1ccccc1N(CC)C(=O)c1c(C)oc2ncnc(N3CCOCC3)c12 | - | 0 | 0 | - | - | -
SMILES | Rango-impB inh | KAT2A inh | VDR inh | Rango release inh | PLK1 PBD inh | PI5P4Ka inh
COc1ccccc1NC(=O)c1c(NCc2sccc2C)sc2c1CCCCC2 | - | 0 | 0 | - | - | -
Cc1ccc(S(=O)(=O)c2cn(C)c3cc(N4CCCC(C)C4)c(F)cc3c2=O)c(C)c1 (stereo not drawn) | - | 0 | 0 | - | - | -
CC(=O)Nc1ccc(NC(=O)C(C)OC(=O)c2ccc(OCc3c(C)noc3C)cc2)cc1 (stereo not drawn) | 0 | 0 | ? | 0 | 29.9µM | -
N=C(N)S/C=C\C(=O)O | - | ? | 28.2µM | - | - | -
COc1ccc(N=CC2=C(O)CC(c3ccccc3)CC2=O)c(OC)c1 (stereo not drawn) | ? | 0 | ? | ? | 21µM | 0
O=C(Nc1ccc(Cl)cc1Cl)c1cccc(N2C(=O)C=CC2=O)c1 | 0 | 0 | ? | 0 | 1.89µM | -51.1
COc1ccccc1NC(=O)CSc1oc(-c2ccccc2)nc1S(=O)(=O)c1ccc(C)cc1 | - | 0 | 0 | - | - | -
CC(=O)n1cc(N(C(=O)CCl)c2ccc(Cl)cc2)c2ccccc21 | 0 | 0 | 50µM | 0 | 0 | 0
CCN(CCCNC(=O)CCc1nc(-c2ccc(C)cc2)no1)c1cccc(C)c1 | 0 | 0 | 0 | 0 | 24µM | 0
COc1ccc(Cl)cc1C(=O)C1CCCN(Cc2cnc(N3CCOCC3)s2)C1 (stereo not drawn) | 0 | 0 | ? | 0 | 13µM | 0
